Reference: PubChem BioAssay AID1240 (Sanford-Burnham Center for Chemical Genomics, 2008)
The whole screen tested about 50,000 compounds, of which about 800 (1.6%) showed an effect of 50% or more. The list comes from a sample in which strong results are over-represented; it also holds similar structures and randomly drawn compounds.

Biological target: Bcl-2-like protein 10 (Homo sapiens) (UniProt Q9HD36)
Assay: TR3 peptide-Bcl-B binding displacers, biochemical primary FP assay, phenotype converters (AID 1240);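 further: 0% = Bcl-B with tracer peptide and DMSO and 100% = tracer peptide lacking Bcl-B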
Conditions: GST-Bcl-B / FITC-TR3 peptide fluorescence polarization; stronger effect = higher value; compound at 3.75 mg/L

Chain of Bcl-2-like protein 10 (Homo sapiens) (Q9HD36 whole entry, looked up): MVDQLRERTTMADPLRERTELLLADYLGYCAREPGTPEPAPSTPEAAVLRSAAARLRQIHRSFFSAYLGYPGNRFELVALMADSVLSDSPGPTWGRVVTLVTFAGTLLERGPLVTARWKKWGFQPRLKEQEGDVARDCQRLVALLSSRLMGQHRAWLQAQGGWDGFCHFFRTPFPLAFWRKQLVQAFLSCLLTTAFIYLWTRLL

For `CCOC(=O)c1cc(C#N)c(SCc2ccccc2)[nH]c1=O`, which displacement is on record?
The displacement was -2.6%.

For `COc1ccc(C2CC(=O)C3=C(C2)Nc2ccccc2NC3c2ccc(NC(C)=O)cc2)cc1OC` (centres undefined), which displacement is on record?
The displacement was -4.9%.

With `O=C1C(C=NCc2ccc(Cl)c(Cl)c2)=C(O)c2ccccc21` as the compound, how does the displacement read?
The displacement was 2.5%.

How did the displacement turn out when `CCOc1ccc(S(=O)(=O)N(CC(=O)NC)c2ccc(C)cc2)cc1` was run?
The displacement was 1.7%.

Which displacement does the source give for `CCC1S/C(=N\N=C\c2cccc3ccccc23)NC1=O` (centres undefined) here?
Its displacement is 127%.

How did the displacement turn out when `O=C1/C(=C\c2ccc3c(c2)OCO3)SC(=S)N1C1CCS(=O)(=O)C1` (centres undefined) was run?
Its displacement is 106%.

For `COc1ccc(C2=NN(C(C)=O)C(c3ccccc3OC)C2)cc1` (centres undefined), which displacement is on record?
Its displacement is 2.3%.

With `COc1cccc(C(=O)Nc2ccc3oc(-c4ccc(F)cc4Cl)nc3c2)c1` as the compound, how does the displacement read?
The displacement was 17.1%.

How did the displacement turn out when `Cc1ccccc1NC(=O)c1ccc2ccccc2n1` was run?
The displacement was -3.8%.

`O=C1CS/C(=N/N=C/c2ccc(-c3ccc([N+](=O)[O-])cc3)o2)N1` was tested. Which displacement did it give?
Its displacement is 41.1%.

With `CCCOc1ccc(/C=C2N=C(/C=C/c3ccccc3)OC/2=O)cc1OC` as the compound, how does the displacement read?
The displacement was 166%.

For `O=C(CSCc1ccccc1)Nc1nnc(/C=C/c2ccccc2)s1`, which displacement is on record?
Its displacement is 39.9%.

For `COc1cc(/C=C2\SC(=NCc3ccccc3)N(Cc3ccccc3)C2=O)cc(Br)c1O`, which displacement is on record?
The displacement was -5.7%.

With `O=S(=O)(c1ccc(C=Nc2ccc(Br)cc2)cc1)c1ccc(C=Nc2ccc(Br)cc2)cc1` as the compound, how does the displacement read?
The displacement was -8.7%.

`O=C1S/C(=C\c2ccc(-c3ccccc3[N+](=O)[O-])o2)C(=O)N1c1ccccc1` was tested. Which displacement did it give?
Its displacement is 47.7%.

How did the displacement turn out when `CN(C(=O)c1cccs1)c1ccccc1C(=O)O` was run?
Its displacement is -1.3%.

For `Cc1ccc(N=Cc2c(O)c([N+](=O)[O-])cc3oc4c(c23)CCCC4)cc1C`, which displacement is on record?
The displacement was -1.4%.

How did the displacement turn out when `CC(/C=C1\SC(N2CCN(C3=NC(=O)/C(=C\C(C)=C\c4ccccc4)S3)CC2)=NC1=O)=C\c1ccccc1` was run?
The displacement was -9%.

With `Cc1cc(/C=N/NC(=O)c2ccccn2)c(C)n1-c1cccc(Cl)c1` as the compound, how does the displacement read?
Its displacement is -15.5%.

With `CCc1ccc(OCC(=O)Nc2ccc(-c3nc4cc(C)c(C)cc4o3)c(O)c2)cc1` as the compound, how does the displacement read?
Its displacement is 118%.

Which displacement does the source give for `CCOC(=O)c1ccc2c3c(onc13)-c1ccccc1C2=O` here?
The displacement was 120%.

`CCOc1ccccc1C1Nc2ccccc2NC2=C1C(=O)CC(c1ccc(OC)c(OC)c1)C2` (centres undefined) was tested. Which displacement did it give?
Its displacement is 11.3%.

With `COC(=O)c1c(C)oc2ccc(OCc3c(F)cccc3Cl)cc12` as the compound, how does the displacement read?
Its displacement is 91%.

How did the displacement turn out when `COC(=O)C1=C(C(=O)OC)SC(=C2C(=S)C(C)(C)N(C(=O)c3cccc(F)c3)c3ccc(OC)cc32)S1` was run?
Its displacement is -7.9%.

For `CC(=O)OC(c1c(F)c(F)c(F)c(F)c1F)c1c(F)c(F)c(F)c(F)c1F`, which displacement is on record?
The displacement was 3%.

How did the displacement turn out when `COc1cc(C(=O)c2cc(Br)ccc2NC(=O)COc2ccc(C)cc2)cc(OC)c1OC` was run?
Its displacement is 17.2%.

`N#CC(C#N)=Cc1ccc(-c2ccc(S(N)(=O)=O)cc2)o1` was tested. Which displacement did it give?
The displacement was -0.4%.

With `CCOC(=O)C1=C(C)N=c2s/c(=C\c3ccc4c(c3)OCO4)c(=O)n2C1c1ccc2c(c1)OCO2` (centres undefined) as the compound, how does the displacement read?
The displacement was 3.5%.

`CCOC(=O)c1csc(NC(=O)c2ccc(C(=O)c3ccccc3)cc2)n1` was tested. Which displacement did it give?
The displacement was -24.4%.

With `CCOC(=O)c1ccc(N/C=C/C(=O)c2ccc(Cl)cc2)cc1` as the compound, how does the displacement read?
The displacement was 59.8%.

For `COc1ccc(/C=C2\SC(N3CCCCCC3)=NC2=O)cc1OC`, which displacement is on record?
Its displacement is -1.9%.

Which displacement does the source give for `CC(=O)N/N=C/c1cc(C)n(-c2ccc(Cl)cc2Cl)c1C` here?
Its displacement is -7.1%.

`COc1cc(/C=C2/C(=O)NC(=S)N(c3ccccc3)C2=O)ccc1OCc1ccc([N+](=O)[O-])cc1` was tested. Which displacement did it give?
The displacement was 4%.

`N#Cc1c(-c2ccc(O)cc2)c(C#N)c2nc3ccccc3n2c1N` was tested. Which displacement did it give?
Its displacement is 12.5%.

For `O=C(O)/C=C\C(=O)Nc1ccc(C(=O)c2ccccc2)cc1`, which displacement is on record?
Its displacement is 3.2%.

Which displacement does the source give for `CCN1C(=O)c2cccc3c(NC(=O)c4ccc(S(=O)(=O)N(C)C)cc4)ccc1c23` here?
The displacement was 84.1%.

Which displacement does the source give for `CCN1C(=O)c2cccc3c(NC(=O)c4ccc(Oc5ccccc5)cc4)ccc1c23` here?
The displacement was -14.2%.

How did the displacement turn out when `COc1ccc(C)cc1NC(=O)COc1ccc(Br)cc1C` was run?
Its displacement is 7.7%.

`COc1ccc(OC)c(NC(=O)CN(c2ccc(Br)cc2)S(C)(=O)=O)c1` was tested. Which displacement did it give?
Its displacement is -12.8%.

With `CC(C)(C)C1(O)CC(C(F)(F)F)=NN1C(=O)COc1ccccc1` (centres undefined) as the compound, how does the displacement read?
Its displacement is -7.4%.

`COc1ccc(NC(=O)C(=O)NCc2ccc(C)cc2)c(OC)c1` was tested. Which displacement did it give?
The displacement was 10.4%.

Which displacement does the source give for `COc1cccc(C(=O)Nc2cc(-c3nc4ccccc4o3)ccc2OC)c1` here?
The displacement was -29.6%.

How did the displacement turn out when `COC(=O)c1ccccc1NC(=O)CSc1nc2ccc(N3C(=O)c4ccccc4C3=O)cc2s1` was run?
The displacement was 3.2%.

With `Cc1c(Cc2ccccc2)sc(NC(=O)c2ccc([N+](=O)[O-])cc2)c1C(N)=O` as the compound, how does the displacement read?
The displacement was 65.7%.

For `Cc1ccc(OCC(=O)Nc2cc(Cl)cc(Cl)c2)cc1`, which displacement is on record?
Its displacement is 12.4%.

How did the displacement turn out when `CCC(=NCc1ccccc1)c1c(C(F)(F)F)[nH]n(-c2nc3ccccc3s2)c1=O` was run?
The displacement was -13.5%.

For `COc1ccc(Cc2nnc(NC(=O)Nc3ccccc3)s2)cc1`, which displacement is on record?
Its displacement is 11.9%.

With `O=C(O)c1cccc2c1NC(c1cccc3ccccc13)C1CC=CC21` (centres undefined) as the compound, how does the displacement read?
The displacement was 25.1%.

How did the displacement turn out when `CC(C)(C)c1ccc(-c2nn(CNc3cccc(Cl)c3)c(=S)o2)cc1` was run?
Its displacement is 14%.

How did the displacement turn out when `CCC1=NN2C(=N)/C(=C/c3ccc(F)cc3)C(=O)N=C2S1` was run?
The displacement was 7.5%.

How did the displacement turn out when `CCn1cc(C(=O)NN)c(=O)c2cc(Br)ccc21` was run?
The displacement was 20.2%.

Which displacement does the source give for `O=C1NCC(c2ccccc2)C1C(=O)N/N=C\c1cc([N+](=O)[O-])cc(Br)c1O` (centres undefined) here?
Its displacement is 5.6%.

With `O=[N+]([O-])c1cccc2c1NC(c1ccc(Cl)cc1)C1CC=CC21` (centres undefined) as the compound, how does the displacement read?
The displacement was 7.5%.

Which displacement does the source give for `CC(C)c1ccc(/C=C2\SC(=S)N(Cc3ccccc3)C2=O)cc1` here?
The displacement was 2.6%.

Which displacement does the source give for `O=c1[nH]c(-c2ccc(-c3ccc(F)cc3)o2)nc2sc3c(c12)CCCC3` here?
The displacement was -13.3%.

With `NC(=O)c1ccc(Sc2nc3ccccc3s2)c([N+](=O)[O-])c1` as the compound, how does the displacement read?
The displacement was 1.4%.

`Fc1ccccc1-c1nc(-c2ccc(Br)cc2)no1` was tested. Which displacement did it give?
The displacement was 4.3%.

With `CCN(CC)CCN1C(=O)C(O)=C(C(=O)/C=C/c2ccccc2)C1c1ccc(Br)cc1` (centres undefined) as the compound, how does the displacement read?
The displacement was 11.4%.

How did the displacement turn out when `COc1ccc(-c2nc(-c3cc(OC)c(OC)c(OC)c3)no2)cc1OC` was run?
The displacement was -5.7%.

For `COC(=O)c1sccc1NC(=O)c1cc(-c2ccccc2Cl)nc2ccccc12`, which displacement is on record?
Its displacement is 22.7%.

How did the displacement turn out when `O=C(Nc1ccccc1)c1ccccc1N=Cc1ccc(C=Nc2ccccc2C(=O)Nc2ccccc2)cc1` was run?
The displacement was 121%.

`COc1ccc(C(=O)Nn2cc3cc([N+](=O)[O-])ccc3n2)cc1` was tested. Which displacement did it give?
Its displacement is -9.5%.

`CCOC(=O)c1cccc(NC(=O)COc2ccc([N+](=O)[O-])cc2)c1` was tested. Which displacement did it give?
The displacement was 8.1%.

`Cc1ccc2nc(/C(C#N)=C\c3ccc(Br)cc3)[nH]c2c1` was tested. Which displacement did it give?
Its displacement is 136%.

For `O=c1c2ccccc2nc(/C=C/c2ccccc2[N+](=O)[O-])n1-c1cccc2ccccc12`, which displacement is on record?
The displacement was -7%.

How did the displacement turn out when `O=C(O)CCCN1C(=O)/C(=C\c2ccc(-c3cccc([N+](=O)[O-])c3)o2)SC1=S` was run?
The displacement was 59%.

For `Cc1ccc(Cl)c(OCC(O)Cn2c(C)nc3ccccc32)c1` (centres undefined), which displacement is on record?
Its displacement is -11.5%.

With `Cc1ccc(N2C(=O)C(Cl)=C(Nc3ccccc3F)C2=O)c(C)c1` as the compound, how does the displacement read?
The displacement was 71.5%.

With `COc1ccc(/C=C2\SC(=NCc3ccccc3)N(Cc3ccccc3)C2=O)cc1OC` as the compound, how does the displacement read?
The displacement was 7.1%.
